Screens (PubChem)
Sampled rows, rich in hits. Any-hit rate of the full collection: about 3.7%.
S2 tox: Viability Counterscreen for Primary qHTS for Inhibitors of ATXN expression. AID 651635, 2014. Potency, µM (doses to about 56.7 µM), usual class: cytotoxic. 0.49% of 400,000 active. S2 cells (HEK-293 line with an ATXN2-luciferase reporter) viability, CellTiter-Fluor protease fluorescence, 24 h; also: nearly all actives have a fitted effect of over 40% in size
TGFb SMAD3 inh: qHTS for Inhibitors of TGF-b; HepG2 CAGA-GFP TGF-b/SMAD3 reporter, GFP fluorescence, 18 h; TGF-beta stimulated, 500 pg/mL final; Potency, µM (highest dose often 46.1 µM), inactives show at the top dose activity, negative = inhibition, most hits filed as inhibitors; 1.2% of 410,000 active; also: % is scaled to controls: 0 for no effect and ±100 for the full control effect; nearly all actives have a fitted effect of over 65% in size
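Smad-responsive CAGA-GFP expression was quantified in HEPG2 cells exposed to compounds and 500 pg/mL final TGF-beta for 18 h at 37 degrees C; unstimulated wells defined full inhibition.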
HepG2 tox: qHTS for Inhibitors of TGF-b: Cytotox Counterscreen. Potency, µM (titrated, usually from 46.1 µM), inactives show at the top dose activity change, negative = cytotoxicity, most hits filed as cytotoxic. AID 588856, 2011. 0.76% of 410,000 active. HepG2 CAGA-GFP viability, ATP luminescence, 18 h
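CellTiter-Glo luminescence gave cytotoxicity after 18 hours at 37 degrees C. The cells were HepG2 CAGA-GFP in 1% FBS DMEM, stimulated with 500 pg/mL TGF-beta after compound addition. %Activity was normalised to no-cell wells (complete cell-killing) and DMSO (no toxicity), and curves were fitted and classified.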
GLP-1R inv ag: qHTS of GLP-1 Receptor Inverse Agonists (Inhibition Mode) | 1.6% of 410,000 active | HEK293 GLP-1R CRE-luciferase, luminescence, 24 h; GLP-1R form is constitutively active | Potency, µM (highest dose often 38.3 µM), without a hit: at the highest dose activity change, negative = inhibition, most hits filed as inhibitors; also: % is scaled to controls: 0 for no effect and ±100 for the full control effect; nearly all actives have a fitted effect of over 55% in size
Target sequence (P43220 whole entry, looked up): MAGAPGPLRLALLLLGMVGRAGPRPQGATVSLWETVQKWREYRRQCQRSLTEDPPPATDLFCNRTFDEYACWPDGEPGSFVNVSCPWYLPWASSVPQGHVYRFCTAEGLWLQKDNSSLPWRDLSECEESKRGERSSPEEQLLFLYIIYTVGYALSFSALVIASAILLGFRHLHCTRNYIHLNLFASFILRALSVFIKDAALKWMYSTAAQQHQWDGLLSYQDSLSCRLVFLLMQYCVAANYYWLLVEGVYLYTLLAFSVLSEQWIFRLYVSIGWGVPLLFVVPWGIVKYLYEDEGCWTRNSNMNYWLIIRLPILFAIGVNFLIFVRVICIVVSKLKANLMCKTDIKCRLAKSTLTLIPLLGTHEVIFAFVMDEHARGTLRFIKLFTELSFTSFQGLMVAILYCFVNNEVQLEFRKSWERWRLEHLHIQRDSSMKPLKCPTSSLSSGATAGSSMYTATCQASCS
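Stable HEK293 clone (constitutively active GLP-1R + cAMP-response luciferase); 200 cells/uL plated, 12 h pre-culture, compound 24 hr, 37 deg C/5% CO2; detection reagent 12 min RT; luminescence.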
GLP1R ag: qHTS of GLP-1 Receptor Agonists; Glucagon-like peptide 1 receptor (Homo sapiens), P43220; 0.007% of 380,000 active; HEK293 GLP-1R CRE-luciferase, luminescence, 4-6 h; cells express a hypersensitive GLP-1R form; Potency, µM (top dose mostly 45.6 µM), inactives show at the top dose activation, most hits filed as activators; AID 624172, 2012; also: % of control where 0% means no effect
ATXN2 expr inh: Primary qHTS for Inhibitors of ATXN expression; HEK-293 ATXN2-luciferase reporter, luminescence, 24 h; Potency, µM (highest dose often 57 µM), inactives show at the highest dose activity change, negative = inhibition, usual class: inhibitors; 0.72% of 360,000 active; AID 1745845, 2022; also: % is scaled to controls: 0 for no effect and ±100 for the full control effect; nearly all actives have a fitted effect of over 55% in size
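ATXN2-luciferase reporter cells (luciferase flanked by upstream and downstream ATXN2 gene portions) were treated 24 h at 37 °C with compounds at up to 57 uM. SteadyGlo luminescence gave expression; GF-AFC fluorescence gave viability.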
Starred values were filed as active, the others as inactive; i = inactive; ? = inconclusive; / = no result shown; ! = repeats disagree. Calls follow the shape of the dose curve; as a rule, active = well fitted curve in the direction sought with a large enough effect; inconclusive = small, poorly fitted or top-dose-only effect, or another doubt; inactive = no such curve, though single readings can be large; an effect the other way counts as inactive or inconclusive. Potency is read from the fitted curve at half-maximal effect.

SMILES	S2 tox	TGFb SMAD3 inh	HepG2 tox	GLP-1R inv ag	GLP1R ag	ATXN2 expr inh
Cc1ccc(-n2nc(CO)c(C(=O)NC(C)c3ccccc3)n2)cc1C (stereo not given)	/	-24%	-22%	?	/	/
O=C(NNC1=C(C(=O)C(F)(F)F)CCC1)c1ccccc1Cl	?	-1%	-39%	?	9%	?
CCSc1nn(CC(=O)Nc2ccc(C(=O)OC)cc2)c(N)c1S(=O)(=O)c1ccc(C)cc1	?	?	-13%	?	/	-36%
Cc1ccc(NS(=O)(=O)c2cc([N+](=O)[O-])ccc2NNC(=S)Nc2cc(C)ccc2C)c(C)c1	16µM*	?	-72%	?	-20%	20µM*
CCOC(=O)c1cccc(Nc2ncnc3ccc(C)cc23)c1	i	-15%	3%	11µM*	4%	14%
Cc1cccc(/C=C2/Sc3ccc(C(=O)NCCN4CCCC4)cc3NC2=O)c1	?	?	-131%	?	11%	/
COc1ccc(N2CCN(C(=O)CS(=O)Cc3nc(-c4ccc(OC)c(OC)c4)oc3C)CC2)cc1 (stereo not given)	i	0%	-4%	9%	4%	-12%
COc1cccc(C(=O)C(CCC#N)c2ccccc2)c1 (stereo not given)	i	-1%	1%	-25%	14%	/
Cc1ccccc1C1(CC(=O)N2CC3(C)CC2CC(C)(C)C3)CC(=O)N(Cc2cccnc2)C1=O (stereo not given)	i	/	/	/	/	/
Cc1ccc(-c2cc(-c3ccc(C)cc3O)[nH]n2)cc1	i	?	-33%	?	-2%	/
CCOc1ccc(NC(=O)Cn2c(=O)n(CCC(=O)NCCc3ccccc3)c(=O)c3ccccc32)cc1	i	-1%	0%	2%	-1%	5%
CC(C)(C)NC(=O)[C@@H]1C[C@@H]2CCCC[C@@H]2CN1C[C@@H](O)[C@H](Cc1ccccc1)NC(=O)[C@H](CC(N)=O)NC(=O)c1ccc2ccccc2n1	32µM*	?	-43%	?	-4%	?
CCN(Cc1cccc(S(=O)(=O)O)c1)c1ccc(C(=C2C=CC(=[N+](CC)Cc3cccc(S(=O)(=O)O)c3)C=C2)c2ccc(O)cc2S(=O)(=O)O)cc1	/	?	-27%	/	/	/
CN(C)CCCN(Cc1ccccc1)C(=S)Nc1ccc(F)c(Cl)c1	i	?	2%	1.8µM*	1%	?
CNc1ccc(Br)cc(C(=O)/C=C/c2ccc(OC)cc2)c1=O	i	9%	-19%	7%	6%	?
CCOc1ccc(NC(=O)c2c(C)nn(-c3ccc(F)cc3)c2-n2cccc2)cc1	i	8%	-2%	-1%	-6%	-6%
CCC[C@@H]1C[C@@H](C(=O)N[C@@H]([C@H]2O[C@H](SC)[C@H](O)[C@@H](O)[C@H]2O)[C@H](C)Cl)N(C)C1	i	/	/	/	/	/
Cc1cc(NC(=S)N(Cc2ccc(Cl)cc2)Cc2ccc(C(=O)O)cc2)ccc1Cl	i	?	-29%	8.9µM*	0%	-26%
COc1cc(C2(c3ccc(O)c(OC)c3)C(=O)Nc3c(Br)cc(Br)cc32)ccc1O	?	25µM*	-95%	?	8%	/
C#Cc1cccc(Nc2nc(NCCOC)nc3ccsc23)c1	?	-21%	-28%	1%	30%	?
CN1CCN(CCNC(=O)c2ccc3nc(-c4ccc(F)cc4)c(-c4ccc(F)cc4)nc3c2)CC1	?	?	-44%	5.6µM*	18%	?
COc1ccc(CN2CC[C@H]3C=CC[C@@H](C(=O)Nc4ccc(Cl)cc4Cl)[C@H]3C2=O)cc1OC	/	?	-3%	/	/	/
Cc1ccc([N+](=O)[O-])cc1S(=O)(=O)N(C)N=Cc1cnc2ccc(Br)cn12	/	/	/	/	/	0.049µM*
CCOc1cc(C2C(C#N)=C(N)OC(C)=C2C(C)=O)c(Br)c(Br)c1OC(C)C (stereo not given)	i	16µM*	-58%	?	-2%	1%
COc1ccccc1-c1cnc(C(O)c2ccccc2)[nH]1 (stereo not given)	i	0%	-22%	-14%	6%	0%
SMILES	S2 tox	TGFb SMAD3 inh	HepG2 tox	GLP-1R inv ag	GLP1R ag	ATXN2 expr inh
CC(Sc1nnc(CN2CCCC2)n1Cc1ccccc1)C(=O)Nc1ccc(F)c(F)c1F (stereo not given)	?	-17%	-5%	5µM*	6%	-12%
N=c1c2c(-c3ccccc3)c(-c3ccccc3)n(Cc3ccco3)c2ncn1Cc1ccco1	?	0%	-119%	8.9µM*	-19%	?
Cc1cc(-c2cc(F)cc3c2OC(CNC(=O)CCn2cncn2)C3)ccc1F (stereo not given)	i	/	/	/	/	/
NS(=O)(=O)c1ccc(N2N=C(c3ccccc3)CC2c2cccc(Cl)c2)cc1 (stereo not given)	i	?	-110%	?	0%	?
Cc1nc2c(C(=O)NCCc3ccc(Cl)cc3)cnn2c(C)c1Cc1c(F)cccc1Cl	/	-20%	-8%	-7%	/	/
CCC(CNc1cc(OC)cc2cccnc12)NC1CCCCC1 (stereo not given)	18µM*	?	-109%	?	0%	/
COc1cccc(/C=C2/Sc3ccc(C(=O)NCCN4CCCCCC4)cc3NC2=O)c1	?	10µM*	16µM*	?	-1%	/
CCOC(=O)C1=C(C)NC(C)=C(C(=O)OCC)C1c1cccc([N+](=O)[O-])c1	i	-24%	-18%	10µM*	-4%	/
CCOc1cc(/C=N/N=C(N)N)ccc1OCc1ccc(Cl)cc1	32µM*	?	-95%	11µM*	-32%	?
CC(C)CN(C(=O)CCNC(=O)c1ccc(Cl)cc1)C1CCS(=O)(=O)C1 (stereo not given)	28µM*	-1%	-1%	-3%	9%	?
COC(=O)c1ccc(CN2CCOc3ccc(C(O)c4cccnc4)cc3C2)cc1 (stereo not given)	i	/	/	/	/	/
CCCSc1nc2sc3c(c2c(=O)n1CC)CC(C)(C)OC3	i	-2%	-5%	10µM*	20%	-1%
Cc1csc(NC(=O)C2CCCN(S(=O)(=O)c3ccc(Br)s3)C2)n1 (stereo not given)	i	18µM*	5%	?	-21%	-18%
COc1cccc(C(=O)c2sc(Nc3ccc(F)c(Cl)c3)nc2N)c1	i	3%	-3%	-9%	/	7%
Cc1cccc2cc(CN(CCCO)C(=O)Nc3ccc(Cl)cc3)c(=O)[nH]c12	i	?	-16%	?	-3%	3%
COc1cc(C=c2c3ccccc3n3c2cc(-c2ccccc2)[n+]3C)cc(OC)c1OC	?	?	-34%	?	-3%	?
COc1ccc(-c2nc(N3CCCCCC3)sc2C(=O)c2ccccc2)cc1	i	?	-10%	2µM*	5%	6%
NC(N)=N/N=C/c1ccc(OCc2ccccc2Cl)cc1	28µM*	?	-96%	11µM*	-23%	14µM*
